PubChem BioAssay (NCI)
This is part of a sample that, as a whole, favours compounds with a hit. Of some 79,000 tested, about 15% had one in any assay. Unmarked numbers belong to inactive results. Calls of active or inactive are those of the source. Cut-off read from the data, not from the text of the source: active = growth inhibition above about 70%; inactive = the rest.

How the values were obtained:
[1] = NCI Yeast Anticancer Drug Screen. Data for the rad50 strain (AID 155);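 note: 0% = growth of vehicle-only cultures of the same strain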; details: S. cerevisiae rad50 strain growth inhibition; at 50.0 µM; active compounds read high
Outline: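 Growth of the mutant yeast was measured after compound exposure and referenced to vehicle-treated cultures.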

[2] = NCI Yeast Anticancer Drug Screen. Data for the mec2-1 strain (AID 157); details: S. cerevisiae mec2-1 strain, at 50.0 µM, active compounds read high
Outline: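 Using mec2-1 yeast: add compound, measure growth, express inhibition versus vehicle-treated cultures.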

[3] = NCI Yeast Anticancer Drug Screen. Data for the sgs1 mgt1 strain (AID 161);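 note: 0% = growth of cultures given vehicle only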; details: S. cerevisiae sgs1 mgt1 strain, at 50.0 µM, active compounds read high
Outline: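 Growth of a repair-deficient yeast mutant was monitored after compound treatment and expressed as inhibition relative to vehicle-treated cultures.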

[4] = NCI Yeast Anticancer Drug Screen. Data for the cln2 rad14 strain (AID 165);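 note: 0% = growth equal to vehicle treated cultures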; details: S. cerevisiae cln2 rad14 strain, at 50.0 µM, active compounds read high
Outline: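 Yeast strain cln2 rad14, bearing defects in cell cycle control and DNA repair, serves as the test system; values reflect growth inhibition compared with vehicle.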

[5] = NCI Yeast Anticancer Drug Screen. Data for the bub3 strain (AID 167); details: S. cerevisiae bub3 mutant strain, at 50.0 µM, active compounds read high
Outline: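 Whole-cell yeast assay. The mutant strain was incubated with compounds, and growth inhibition was determined by comparison with vehicle-treated cells.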

[6] = NCI Yeast Anticancer Drug Screen. Data for the mlh1 rad18 strain (AID 175); details: S. cerevisiae mlh1 rad18 strain growth inhibition; at 50.0 µM; active compounds read high
Outline: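 Steps: expose repair-defective yeast to compound; measure growth; express inhibition against vehicle-treated controls.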

SMILES	growth inhibition [1] [%]	growth inhibition [2] [%]	growth inhibition [3]	growth inhibition [4] [%]	growth inhibition [5] [%]	growth inhibition [6] [%]
O=C(Nc1c(Cl)cccc1Cl)Nc1c(Cl)cccc1Cl	-0.95	-4.85	21.1%	6.7	16.8	10.9
ClCCCOc1ccccc1	21.5	23.2	22.6%	8.55	-5.25	11.6
CC(C(=O)O)N(C)C(=O)OCc1ccccc1 (stereo not given)	-3.95	-21.1	1.55%	-18.8	-11.8	-4.5
CC1=C(O)C(=O)C(C2=C(O)C(=O)C(C)=C(O)C2=O)=C(O)C1=O	5.3	-12.4	24.4%	10	5.8	12.6
Nc1ccccc1OCC(=O)Nc1c(N)ncnc1N	0.4	-6.35	6.85%	2.95	5.9	-3.8
CC1OC(OC2CCC3(C)C(CCC4C3CC(O)C3(C)C(C5=CC(=O)OC5)CCC43O)C2)CC(O)C1OC1CC(O)C(OC2CC(O)C(OC3OC(CO)C(O)C(O)C3O)C(C)O2)C(C)O1 (stereo not given)	16.4	-7.7	-0.4%	4.35	10.6	20.1
Cc1ccc(S(=O)(=O)N/N=C2/C(=O)N(c3ccc(Cl)cc3C)C(=O)C(=O)C2c2nc3ccccc3s2)cc1 (stereo not given)	0.85	20.7	1.85%	7.5	-2.1	11.2
CC(C)[C@@]12O[C@@H]1CC13OC1[C@@H](O)CC[C@@]32O (stereo not given in full)	-16.6	-1.05	-2.8%	-27.9	-6.25	-20.8
N#CN1CCC2CC(=O)CCC2C1 (stereo not given)	6.2	2.95	-6.5%	5.75	0.75	-10.6
O=C(NC(Nc1ccc(F)c(Cl)c1)(C(F)(F)F)C(F)(F)F)OCc1ccccc1	-1.35	-1.05	-23.1%	3.1	-5.5	24.3
Cc1nc(Nc2ccccc2)c(C#N)c(=O)[nH]1	-19.6	-16.4	-15.6%	-10.1	-2.95	-7.05
O=c1[nH]cc(F)c(=O)n1-c1ccco1	42.6	67.5	79.8% (active)	-0.55	52.2	34.9
O=C(CSc1c2ccccc2nc2ccccc12)Nc1ccccc1-c1ccccc1NC(=O)CSc1c2ccccc2nc2ccccc12	27.4	9.75	18.6%	6.9	19	34.5
CN(C)c1ncnc2c1ncn2C1OC(CO)C(O)C1O (stereo not given)	14.2	20	4%	-34.4	18.1	24.5
COc1ccc2ccccc2c1CN1CCOCCOCCN(Cc2c(OC)ccc3ccccc23)CCOCCOCC1	-18.1	-34.5	-23.4%	-28.1	5.75	-29.4
Cc1cccc(C(=O)OCCCl)c1	15.6	-7.5	8.3%	-29.1	5	5.2
CN(C)/C(=N\N=C(/c1ccc(Cl)cc1)N(C)C)c1ccc(Cl)cc1	-15.8	-8.25	1%	-24.9	-11.1	-19.1
C1CCCCCc2c(-c3n[nH]c4c3CCCCCCCCCC4)n[nH]c2CCCC1	-8.1	-1.45	-8.2%	7.9	2.75	43.8
Oc1ccc(Br)cc1/C=N\NC(=S)Nc1ccc2cn[nH]c2c1	47.1	23.9	47.8%	24.9	2.1	40.4
CCCCCC(=O)OCCCCCO	13.7	16.8	21.5%	13.2	2.6	-4.7
